Most compounds without a hit are left out; they make up all but 1.4% or so of the library.
RecA splice inh – inhibitors of M. tuberculosis RecA intein splicing. cell-free RecA intein splicing, fluorescence. inhibition, % (test concentration not listed). 290,000 tested, 0.75% active; in the data active = inhibition above about 30%;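 also: 0% = vehicle wells and 100% = reference inhibitor control wells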
Target sequence (P9WHJ3 whole entry, looked up, canonical isoform): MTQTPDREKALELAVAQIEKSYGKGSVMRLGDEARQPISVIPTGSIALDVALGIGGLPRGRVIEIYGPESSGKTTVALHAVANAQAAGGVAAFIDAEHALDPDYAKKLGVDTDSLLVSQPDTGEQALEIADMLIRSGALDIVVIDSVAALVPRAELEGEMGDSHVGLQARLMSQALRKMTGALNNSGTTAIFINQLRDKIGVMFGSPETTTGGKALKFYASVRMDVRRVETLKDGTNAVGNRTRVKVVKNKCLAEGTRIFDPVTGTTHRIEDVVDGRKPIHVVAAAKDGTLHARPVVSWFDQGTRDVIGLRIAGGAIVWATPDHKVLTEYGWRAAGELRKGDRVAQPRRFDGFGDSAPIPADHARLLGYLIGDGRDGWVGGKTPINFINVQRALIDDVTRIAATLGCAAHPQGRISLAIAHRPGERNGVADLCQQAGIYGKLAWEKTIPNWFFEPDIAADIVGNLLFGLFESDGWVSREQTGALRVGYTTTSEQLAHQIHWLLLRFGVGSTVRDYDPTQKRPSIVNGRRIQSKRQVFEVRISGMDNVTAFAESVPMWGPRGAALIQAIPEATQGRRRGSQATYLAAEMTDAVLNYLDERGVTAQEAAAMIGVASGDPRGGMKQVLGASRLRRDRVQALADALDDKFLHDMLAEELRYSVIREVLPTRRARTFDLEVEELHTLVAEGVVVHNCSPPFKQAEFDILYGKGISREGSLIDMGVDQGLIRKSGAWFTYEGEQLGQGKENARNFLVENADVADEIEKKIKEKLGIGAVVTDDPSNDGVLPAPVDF
BJeLR viability – kills HRASV12-expressing BJeLR cells; BJeLR (HRASV12) viability, CellTiter-Glo ATP luminescence, 48 h; inhibition, % (concentration not given with the values); 300,000 tested, 0.17% active; AID 1554; in the data active = inhibition above about 50%
PrP UTR inh – suppresses PrP 5' UTR mRNA reporter expression; cell-based PrP 5' UTR mRNA reporter, plate reader; inhibition, % (no concentration beside the values); 340,000 tested, 0.35% active; AID 488862; in the data active = inhibition above about 52%; also: 0 = median of the neutral control wells
SARS 3CLpro inh – SARS-CoV 3CLpro protease inhibition; AID 1706; inhibition, % at 6 µM; 290,000 tested, 0.14% active; recombinant SARS-CoV 3CLpro, quenched FRET peptide cleavage; P0C6X7; in the data active = inhibition above about 12%
PrPC surface inh – cell surface PrPC inhibition, primary TR-FRET screen | P04156 | TR-FRET read-out | inhibition, % at 13.8 µM | 370,000 tested, 0.43% active | AID 720596; in the data active = inhibition above about 24%; also: 0% = median of the test wells and 100% = reference compound wells
Mtb hypoxia rep – Mtb hypoxia fluorescent reporter inhibition | AID 1159583 | M. tuberculosis hypoxia-regulated fluorescent reporter, fluorescence | fluorescence inhibition, % (test concentration not listed) | 300,000 tested, 0.1% active; in the data active = fluorescence inhibition mostly above about 23%, no sharp cut-off; inactive = mostly below about 17%
* = called active by the depositor.

Screening CCCc1[nH]nc2c1C(c1ccc(OCCN3CCOCC3)c(OCC)c1)C(C#N)=C(N)O2 (stereo not given) returned RecA splice inh 44.4*, BJeLR viability -2.7, PrP UTR inh -26.3, SARS 3CLpro inh -0.5, PrPC surface inh 2.6 and Mtb hypoxia rep 10.2.
`CC(O)CNc1ncnc2nc[nH]c12` (stereo not given) gave RecA splice inh -0.6, BJeLR viability -13.3, PrP UTR inh -19.6, SARS 3CLpro inh -0.2, PrPC surface inh -0.5 and Mtb hypoxia rep -7.2.
For COc1ccc(C2=CC(=O)CC(c3ccc4c(c3)OCO4)C2)cn1 (stereo not given) the results were Mtb hypoxia rep 16.5.
c1ccc2sc(N3CCOCC3)nc2c1 was read as RecA splice inh -2.8, BJeLR viability 3.6, PrP UTR inh -28.6, SARS 3CLpro inh -3.4, PrPC surface inh 0.5 and Mtb hypoxia rep -12.4.
Screening Cc1ccccc1N=Nc1ccc(O)c2ncccc12 returned RecA splice inh 1.4, BJeLR viability 65.9*, PrP UTR inh 20.4, SARS 3CLpro inh 5.8, PrPC surface inh 5.3 and Mtb hypoxia rep 3.7.
COc1cc(CCCN2C(=O)C(=O)NCC2C(C)O)cc(OC)c1OC (stereo not given) was read as Mtb hypoxia rep 2.9.
Screening CCCCc1oc2ccccc2c1C(=O)c1cc(I)c(OCCN(CC)CC)c(I)c1 returned RecA splice inh 37.9*, BJeLR viability 1.0, PrP UTR inh -6.7, PrPC surface inh 3.4 and Mtb hypoxia rep 16.7.
`Cc1ccc(NC(=O)c2cc(S(=O)(=O)N3CCCCC3)ccc2N2CCOCC2)cc1S(=O)(=O)N(C)C` gave PrP UTR inh -13.4, PrPC surface inh -3.3 and Mtb hypoxia rep 26.4*.
For CC(=O)OCC(=O)Nc1c(C)cccc1C the results were BJeLR viability 13.0, PrP UTR inh 30.8, SARS 3CLpro inh 1.9, PrPC surface inh -1.1 and Mtb hypoxia rep 1.6.
`COc1ccc(C=NNC(=O)c2ccoc2C)cc1O` gave Mtb hypoxia rep 1.3.
Screening CC(=NNC(=O)OC(C)(C)C)c1ccco1 returned Mtb hypoxia rep 10.6.
`NC(=O)COC(=O)c1ccc(S(=O)(=O)N2CCCCCC2)cc1` gave RecA splice inh -1.4, BJeLR viability 3.3, PrP UTR inh -15.6, SARS 3CLpro inh -1.4, PrPC surface inh -0.7 and Mtb hypoxia rep 9.6.
Screening CCN(CCC#N)c1ccc(C=NNc2nc(C)cc(=O)[nH]2)c(C)c1 returned Mtb hypoxia rep -0.2.
`Cc1ccc(-n2nc(C)c3c2OC(N)=C(C#N)C3c2ccc(F)cc2)cc1` (stereo not given) gave RecA splice inh 60.0*, BJeLR viability -7.3, PrP UTR inh -140.0, SARS 3CLpro inh 4.9, PrPC surface inh -4.5 and Mtb hypoxia rep 4.8.
Screening Cc1ccccc1OCC(=O)NN=Cc1ccncc1 returned Mtb hypoxia rep 6.9.
Cc1c(C)c2cccnc2c2ncccc12 was read as PrP UTR inh 58.6*.
Cc1cccc(N2CCN(C(=S)Nc3ccc4nc(N5CCN(C)CC5)cc(C)c4c3)CC2)c1C was read as RecA splice inh -1.6, BJeLR viability 70.6*, PrP UTR inh -1.7, SARS 3CLpro inh -3.7, PrPC surface inh 3.0 and Mtb hypoxia rep 0.3.
For O=C1c2ccccc2CN1CCNC(=S)NC1CCCCC1 the results were RecA splice inh 2.6, PrP UTR inh 68.0*, SARS 3CLpro inh 1.4, PrPC surface inh 5.2 and Mtb hypoxia rep 12.7.
CC(=O)NC1C(=O)N(CCN2CCOCC2)c2ccc(Cl)cc21 (stereo not given) was read as RecA splice inh 46.2*, BJeLR viability -2.1, PrP UTR inh -5.4, SARS 3CLpro inh 13.0* and PrPC surface inh 0.3.
`Nc1ccc2c(c1)C(=O)c1ccccc1-2` gave RecA splice inh 1.5, BJeLR viability 1.5, PrP UTR inh -51.3, PrPC surface inh 6.1 and Mtb hypoxia rep 7.0.
Cc1ccc(NC2=C(N3CCOCC3)C(=O)c3ccccc3C2=O)cc1 was read as RecA splice inh 41.0*, BJeLR viability 11.3, PrP UTR inh 11.7, SARS 3CLpro inh 4.8, PrPC surface inh -15.1 and Mtb hypoxia rep 3.8.
Screening COc1ccc(C2CC(=O)C=C(c3ccc(F)cc3OCc3ccccc3)C2)cc1OC (stereo not given) returned Mtb hypoxia rep 4.5.

Bioassay records (PubChem BioAssay)
